Results filed as inconclusive are left out. The source made the active and inactive calls. Unless noted, calls come from the whole dose curve; as a rule, active = well fitted curve in the direction sought with a large enough effect; inconclusive = small, poorly fitted or top-dose-only effect, or another doubt; inactive = no such curve, though single readings can be large; an effect the other way counts as inactive or inconclusive.

The record followed here is PubChem BioAssay (NCATS).

The target of assay [1] is Lysosomal acid glucosylceramidase (Homo sapiens) (UniProt P04062). Description: Glucocerebrosidase-p2 (AID 348; in the data active = potency below about 10 µM; note: potency is the fitted concentration of half-maximal effect). The conditions noted are these: purified GBA, blue fluorogenic substrate, 40 min. A digest of the protocol:
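Compounds titrated from 0.6 nM upwards against 0.2 nM enzyme in pH 5.9 citric acid/KH2PO4, taurocholate, tween-20; blue fluorogenic substrate 80 uM, 40 min room temperature, stopped and read Ex 365/Em 440 for AC50.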

Assay [2] addresses Cytochrome P450 1A2 (Homo sapiens) (UniProt P05177). Description: p450-cyp1a2 (AID 410; calls by dose curve; note: potency is the fitted concentration of half-maximal effect). The conditions noted are these: recombinant CYP1A2, luciferin-ME demethylation, luminescence; series mostly up to 57 µM. The gist of the method: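 Inhibition was calculated relative to 57 uM furafylline (full inhibition). The reaction used human CYP1A2 at 20nM with Luciferin-ME at its Km, 100uM, driven by an NADPH-regenerating system for 60 min at room temperature.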

Assay [3] in a line: NFAT Signaling Pathway (AID 444; active = well fitted curve in either direction with a large enough effect, not every such curve was filed as active;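 note: carbachol stimulus at about its EC50 of 1 µM final; % is set by controls: 0 for no effect and ±100 for the full control effect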). The conditions noted are these: Jurkat NFAT-bla M1, carbachol, beta-lactamase ratio, 5 h; at 7.69 µM (top of the series) unless noted. A digest of the protocol: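 Jurkat cells with NFAT-driven β-lactamase reporter and co-expressed M1 receptor, stimulated with carbachol (final 1 uM, ~EC50), compound titration, 5 h at 37 °C. CCF4 loaded 1 h at RT; 460/530 nm ratio gave %activity and AC50.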

Assay [4] is described as follows: Stat Signaling Pathway (AID 446; active = well fitted curve in either direction with a large enough effect, not every such curve was filed as active;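 note: ME-180 cervical cancer cells given 40 pM IL-6 alongside compound; SIE-controlled beta-lactamase reporter measured as 460/530 nm FRET emission ratio; % is set by controls: 0 for no effect and ±100 for the full control effect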). The conditions noted are these: ME-180 SIE beta-lactamase reporter, IL-6 stimulated, 5 h; at 7.69 µM (top of the series) unless noted. A digest of the protocol: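 Reporter line: ME-180 cervical carcinoma, SIE-beta-lactamase. Treatment: compound with 40 pM IL-6, 5 hrs, 37 C, in low-serum OPTI-MEM with 10 mM HEPES pH 7.3. Detection: 460/530 nm fluorescence.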

Assay [5] concerns the target Glucocorticoid receptor (Homo sapiens) (UniProt P04150). The assay is described as follows: GR-GFP Redistribution (AID 450;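 active = compounds whose dose series gives a full or clear partial fitted curve of increased nuclear translocation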; note: potency is the fitted concentration of half-maximal effect). The conditions noted are these: U2OS GR-GFP nuclear translocation, laser cytometry, 2 h.
For assay [6] the target is unchanged. The assay is described as follows: GR-EFC Redistribution (AID 451; calls by dose curve; note: potency is the fitted concentration of half-maximal effect). The conditions noted are these: CHO-K1 GR-EFC translocation, beta-gal luminescence, 2 h. A digest of the protocol: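 CHO-K1 cells expressing nuclear EA and GR-ED fragments of b-gal; compounds titrated up to 46 uM final, 2 h at 37 C. GR nuclear translocation read as complemented b-gal luminescence after 1 h RT detection.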

In assay [7] the target is Mitogen-activated protein kinase 10 (Mus musculus) (UniProt Q61831). Description: JNK3 AlphaScreen Assay (AID 530; active = well fitted curve in either direction with a large enough effect, not every such curve was filed as active;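 note: kinase came from lysate of stimulated human HepG2 cells; signal reports phosphorylation of biotinylated GST-cJun 1-79 at Ser73 with 10 µM ATP; % is set by controls: 0 for no effect and ±100 for the full control effect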). The conditions noted are these: JNK3 lysate, c-Jun phosphorylation; series mostly up to 57.1 µM. A digest of the protocol: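 qHTS format: compounds tested as titrations against IL-1beta/TNF-alpha-activated HepG2 lysate JNK3 with biotin-GST-cJun substrate and 10 uM ATP at room temperature. Loss of anti-phospho-cJun AlphaScreen signal indicates inhibition.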
In general terms: Bead proximity is the source of the signal in Alpha formats.

The target of assay [8] is Cytochrome P450 3A4 (Homo sapiens) (UniProt P08684). The assay is described as follows: qHTS Assay for Activators of Cytochrome P450 3A4 (AID 885). Note: nearly all actives have a fitted effect of over 65% in size. The conditions noted are these: recombinant CYP3A4, Luciferin-PPXE luminescence, 60 min; series mostly up to 57.1 µM. A digest of the protocol: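 Signal was normalized against complete inhibition by 57 uM ketoconazole. The reaction used 20nM CYP3A4 with 25uM Luciferin-PPXE, 10-min compound preincubation and a 60-min NADPH-supported step at RT.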
Chain of Cytochrome P450 3A4 (Homo sapiens) (P08684 whole entry, looked up): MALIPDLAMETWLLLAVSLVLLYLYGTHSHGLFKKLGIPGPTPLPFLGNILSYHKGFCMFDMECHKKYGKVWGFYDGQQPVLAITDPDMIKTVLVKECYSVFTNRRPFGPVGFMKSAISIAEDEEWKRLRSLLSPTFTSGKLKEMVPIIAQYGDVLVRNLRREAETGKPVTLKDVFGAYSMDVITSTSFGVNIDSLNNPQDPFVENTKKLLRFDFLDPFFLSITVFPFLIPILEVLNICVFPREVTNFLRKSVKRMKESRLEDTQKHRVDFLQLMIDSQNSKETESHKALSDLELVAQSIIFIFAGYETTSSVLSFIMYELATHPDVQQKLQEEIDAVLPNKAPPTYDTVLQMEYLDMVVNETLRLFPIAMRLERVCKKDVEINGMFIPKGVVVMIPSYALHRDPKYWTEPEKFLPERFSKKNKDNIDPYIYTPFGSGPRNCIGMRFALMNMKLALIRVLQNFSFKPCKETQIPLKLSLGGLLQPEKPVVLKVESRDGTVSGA
(Quantitative high-throughput screening tests each substance at several concentrations.)

Assay [9] addresses Cytochrome P450 2C19 (Homo sapiens) (UniProt P33261). The assay is described as follows: qHTS Assay for Inhibitors and Substrates of Cytochrome P450 2C19 (AID 899). Note: potency is the fitted concentration of half-maximal effect; nearly all actives have a fitted effect of over 60% in size. The conditions noted are these: recombinant CYP2C19, luciferin-H EGE luminescence; series mostly up to 57.1 µM. The gist of the method: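 5 nM human CYP2C19 with 10uM Luciferin-H EGE (at KM) in 50mM KPO4, compound preincubated 10 min at 37C, then NADPH regeneration for 60 min at 37C. Luciferin read by luminescence after detection reagent; normalized to 57uM ketoconazole as full inhibition.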

The nature of assay [10]: qHTS Assay for Lipid Storage Modulators (AID 1519; calls by dose curve). The conditions noted are these: Drosophila S3 cells, BODIPY lipid droplet/cell ratio, laser cytometry, cells loaded with oleic acid; for activity change, negative = inhibition: at 57.5 µM (top of the series). The gist of the method: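 Cells seeded at 5,000 per well were treated with compounds over a concentration series and loaded with oleic acid (400 uM, as added). Lipid droplet fluorescence (488 nm excitation, 500-530 nm channel) was read by laser-scanning cytometry and normalized to 20 uM Triacsin C.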

Assay [11] addresses Dual specificity protein kinase CLK4 (Homo sapiens) (UniProt Q9HAZ1). Description: qHTS Assay for Inhibitors of CDC-like Kinase 4 (Kinase-Glo Assay) (AID 1770). Note: potency is the fitted concentration of half-maximal effect; nearly all actives have a fitted effect of over 65% in size. The conditions noted are these: recombinant Clk4, Kinase-Glo ATP depletion luminescence; series mostly up to 66.7 µM. A digest of the protocol: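 Clk4 25 nM, RS peptide 100 uM, ATP 1 uM, pH 7.5 Tris, 10 mM MgCl2, 2.5 mM DTT; 4.5 h RT; ATP depletion read by Kinase-Glo luminescence.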

Assay [12] shares this target. The assay is described as follows: qHTS Assay for Inhibitors of CDC-like Kinase 4 (ADP-Glo Assay) (AID 1771). Note: nearly all actives have a fitted effect of over 70% in size. Note: potency is the fitted concentration of half-maximal effect. The conditions noted are these: recombinant CLK4, ADP-Glo luminescence; series mostly up to 80 µM. The gist of the method:
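Kinase reaction: Clk4 at 25 nM, RS repeat peptide substrate at 100 uM, ATP at 1 uM, 1 hr, room temperature. Product ADP detected as luciferase signal via ADP-Glo.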

The target in assay [13] is Ubiquitin carboxyl-terminal hydrolase 1 (Homo sapiens) (UniProt O94782). Description: Inhibitors of USP1/UAF1: Pilot qHTS (AID 504865).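 Note: rhodamine fluorescence freed from ubiquitin-rhodamine substrate followed over time; top concentration of the series differs between compounds; % is set by controls: 0 for no effect and ±100 for the full control effect; nearly all actives have a fitted effect of over 35% in size.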 The conditions noted are these: purified USP1/UAF1, Ub-rhodamine cleavage fluorescence; series mostly up to 54.9 µM. A digest of the protocol:
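Enzyme-free wells gave the negative control, while test wells held 1nM USP1/UAF1 preincubated with compound for 15 min at room temperature. Ub-Rho at 150nM final started the reaction, and fluorescence at 480/540 nm was recorded kinetically.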

A short description of assay [14]: AP1 Signaling Pathway (AID 357; active = well fitted curve in either direction with a large enough effect, not every such curve was filed as active; note: % is set by controls: 0 for no effect and ±100 for the full control effect). The conditions noted are these: ME-180 AP-1-bla reporter, EGF-induced, beta-lactamase ratio, 5 h; at 7.69 µM (top of the series) unless noted. A digest of the protocol: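 Read-out was the 460nm/530nm emission ratio (excitation 405nm) after CCF4 loading for 2.5 hours at room temperature. Cells carried an AP-1-driven beta-lactamase reporter, were stimulated with EC50 EGF plus compound for 5 hours, and AC50 values came from titrations.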

Assay [15] deals with 3',5'-cyclic-AMP phosphodiesterase 4B (Homo sapiens) (UniProt Q07343). The assay is described as follows: qHTS Assay for Inhibitors of PDE-IV (AID 607; active = well fitted activation curve with a large enough effect in the main read-out, with a control signal flat, not every such curve was filed as active; note: % of control where 0% means no effect). The conditions noted are these: HEK293 ACTOne CNG channel cells, membrane potential fluorescence; series mostly up to 22.9 µM. The gist of the method: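 Cell-based read-out of cAMP via a modified cyclic nucleotide-gated channel and membrane potential dye (535/590 nm) in HEK293 cells expressing PDE4 endogenously. Compounds tested up to 22.9 uM final; 100 uM RO 20-1724 reference.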
Chain of 3',5'-cyclic-AMP phosphodiesterase 4B (Homo sapiens) (Q07343 whole entry, looked up): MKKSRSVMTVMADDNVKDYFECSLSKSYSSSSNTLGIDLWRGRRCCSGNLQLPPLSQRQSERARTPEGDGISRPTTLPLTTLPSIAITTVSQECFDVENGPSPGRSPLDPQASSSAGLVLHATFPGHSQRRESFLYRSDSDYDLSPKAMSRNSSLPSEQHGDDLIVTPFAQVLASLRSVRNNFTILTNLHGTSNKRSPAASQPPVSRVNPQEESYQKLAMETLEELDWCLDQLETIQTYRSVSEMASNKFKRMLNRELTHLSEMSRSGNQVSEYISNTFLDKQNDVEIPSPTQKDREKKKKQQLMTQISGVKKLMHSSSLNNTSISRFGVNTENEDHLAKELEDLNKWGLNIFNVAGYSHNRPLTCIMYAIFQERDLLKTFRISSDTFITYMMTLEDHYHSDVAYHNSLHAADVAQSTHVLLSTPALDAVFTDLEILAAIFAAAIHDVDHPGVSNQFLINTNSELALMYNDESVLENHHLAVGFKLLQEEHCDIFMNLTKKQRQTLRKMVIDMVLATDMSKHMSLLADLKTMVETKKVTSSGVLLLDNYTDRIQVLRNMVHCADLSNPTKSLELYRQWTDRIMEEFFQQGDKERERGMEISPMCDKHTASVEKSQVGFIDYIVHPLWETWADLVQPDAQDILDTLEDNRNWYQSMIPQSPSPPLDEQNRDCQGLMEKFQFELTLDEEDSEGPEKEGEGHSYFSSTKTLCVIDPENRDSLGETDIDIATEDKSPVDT

Assay [16] concerns the target Cytochrome P450 3A4 (Homo sapiens) (UniProt P08684). The assay is described as follows: qHTS Assay for Inhibitors and Substrates of Cytochrome P450 3A4 (AID 884). Note: potency is the fitted concentration of half-maximal effect; nearly all actives have a fitted effect of over 50% in size. The conditions noted are these: recombinant CYP3A4, Luciferin-PPXE luminescence; series mostly up to 57.1 µM. The gist of the method:
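20 nM human CYP3A4 with 25 uM Luciferin-PPXE (at KM) in 200 mM KPO4, preincubated 10 min with compound; NADPH regeneration started a 60 min RT reaction. Luciferin detected by luminescence, normalized to 57 uM ketoconazole as full inhibition.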

Assay [17] has as its target Dual specificity protein kinase CLK4 (Homo sapiens) (UniProt Q9HAZ1). The assay is described as follows: qHTS Assay for Inhibitors of CDC-like Kinase 4 (ADP-FP Assay) (AID 1795). Note: nearly all actives have a fitted effect of over 60% in size. Note: potency is the fitted concentration of half-maximal effect. The conditions noted are these: Transcreener ADP fluorescence polarization; series mostly up to 50 µM. A digest of the protocol: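 Kinase activity was followed as ADP output, converted from fluorescence polarization with a calibration curve. Reactions ran one hour at low ATP (1 uM) with RS peptide substrate.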

Assay [18] can be described thus: qHTS Assay for Identification of Small Molecule Agonists for Hypoxia Response Element Signaling Pathway (AID 914; active = well fitted activation curve with a large enough effect in the signal ratio, with a control signal flat, not every such curve was filed as active; the % refers to the signal ratio; note: % of control where 0% means no effect). The conditions noted are these: ME-180 (cervical carcinoma) HRE-bla reporter, beta-lactamase ratio, CoCl2, 17 h; activation: stronger effect = higher value. The gist of the method:
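In Opti-MEM containing 0.5% dialyzed FBS and 10 mM HEPES, ME-180 HRE-bla cells received a compound titration and EC50 CoCl2. They were incubated 17 hours, then CCF4-loaded 2.5 hours at room temperature before ratio reading.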

Setting [19] is: measured here: cell count channel max response.
The mark [20] stands for this setting: measured here: lipid channel max response.

Chain of Lysosomal acid glucosylceramidase (Homo sapiens) (P04062 whole entry, looked up): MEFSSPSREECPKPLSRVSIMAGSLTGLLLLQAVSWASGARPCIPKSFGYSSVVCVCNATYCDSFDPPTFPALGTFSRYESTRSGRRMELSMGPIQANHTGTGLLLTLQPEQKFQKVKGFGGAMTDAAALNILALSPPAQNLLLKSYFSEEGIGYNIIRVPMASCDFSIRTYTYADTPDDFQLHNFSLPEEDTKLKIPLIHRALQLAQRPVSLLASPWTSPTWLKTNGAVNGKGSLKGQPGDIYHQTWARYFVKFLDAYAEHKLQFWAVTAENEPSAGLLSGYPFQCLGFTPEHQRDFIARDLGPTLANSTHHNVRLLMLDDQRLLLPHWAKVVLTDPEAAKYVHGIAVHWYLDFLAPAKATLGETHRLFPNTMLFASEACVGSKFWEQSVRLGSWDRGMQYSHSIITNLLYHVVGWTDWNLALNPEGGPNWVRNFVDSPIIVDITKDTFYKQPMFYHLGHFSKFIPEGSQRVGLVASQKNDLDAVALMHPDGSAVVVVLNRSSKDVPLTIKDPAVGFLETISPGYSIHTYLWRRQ
Chain of Glucocorticoid receptor (Homo sapiens) (P04150 whole entry, looked up, the tested form may be a part): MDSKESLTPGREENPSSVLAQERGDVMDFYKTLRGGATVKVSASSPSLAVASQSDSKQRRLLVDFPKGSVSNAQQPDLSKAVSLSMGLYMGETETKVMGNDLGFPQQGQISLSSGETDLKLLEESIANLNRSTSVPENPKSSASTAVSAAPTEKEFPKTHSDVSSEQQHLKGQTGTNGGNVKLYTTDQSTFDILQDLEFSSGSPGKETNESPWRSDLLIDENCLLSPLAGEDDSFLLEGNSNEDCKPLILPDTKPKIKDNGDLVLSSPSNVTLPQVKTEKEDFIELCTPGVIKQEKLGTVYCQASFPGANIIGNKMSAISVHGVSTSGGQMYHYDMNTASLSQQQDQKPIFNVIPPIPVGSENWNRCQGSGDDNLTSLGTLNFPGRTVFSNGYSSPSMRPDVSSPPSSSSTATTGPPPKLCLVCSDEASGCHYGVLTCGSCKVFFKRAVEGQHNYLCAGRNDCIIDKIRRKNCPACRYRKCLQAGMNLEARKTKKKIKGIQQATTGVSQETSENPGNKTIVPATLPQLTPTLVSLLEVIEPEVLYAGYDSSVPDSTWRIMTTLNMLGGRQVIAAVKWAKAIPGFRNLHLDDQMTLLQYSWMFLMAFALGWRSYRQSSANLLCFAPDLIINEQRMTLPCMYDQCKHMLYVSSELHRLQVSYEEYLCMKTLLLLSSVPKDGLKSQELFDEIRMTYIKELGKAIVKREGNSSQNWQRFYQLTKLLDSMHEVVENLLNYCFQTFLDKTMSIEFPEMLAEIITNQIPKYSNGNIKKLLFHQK
Chain of Ubiquitin carboxyl-terminal hydrolase 1 (Homo sapiens) (O94782 whole entry, looked up): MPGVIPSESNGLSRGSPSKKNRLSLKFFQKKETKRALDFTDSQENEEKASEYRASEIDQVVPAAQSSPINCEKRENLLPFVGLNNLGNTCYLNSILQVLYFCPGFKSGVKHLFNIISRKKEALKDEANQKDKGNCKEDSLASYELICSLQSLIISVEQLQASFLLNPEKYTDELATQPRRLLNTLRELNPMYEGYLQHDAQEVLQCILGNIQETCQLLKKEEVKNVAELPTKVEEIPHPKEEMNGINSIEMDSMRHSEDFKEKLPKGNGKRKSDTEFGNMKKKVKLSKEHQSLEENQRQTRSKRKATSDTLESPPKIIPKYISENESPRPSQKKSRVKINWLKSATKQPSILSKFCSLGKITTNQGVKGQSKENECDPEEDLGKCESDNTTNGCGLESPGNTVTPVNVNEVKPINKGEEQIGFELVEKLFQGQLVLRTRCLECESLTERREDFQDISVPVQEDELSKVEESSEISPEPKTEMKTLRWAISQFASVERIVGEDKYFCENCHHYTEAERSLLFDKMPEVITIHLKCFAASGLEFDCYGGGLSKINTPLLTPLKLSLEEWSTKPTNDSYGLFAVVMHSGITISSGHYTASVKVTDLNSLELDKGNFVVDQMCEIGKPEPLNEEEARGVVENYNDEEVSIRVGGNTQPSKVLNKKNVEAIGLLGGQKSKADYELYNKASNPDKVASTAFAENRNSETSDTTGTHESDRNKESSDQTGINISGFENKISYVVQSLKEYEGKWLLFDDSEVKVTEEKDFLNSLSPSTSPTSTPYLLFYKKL
Chain of Cytochrome P450 1A2 (Homo sapiens) (P05177 whole entry, looked up): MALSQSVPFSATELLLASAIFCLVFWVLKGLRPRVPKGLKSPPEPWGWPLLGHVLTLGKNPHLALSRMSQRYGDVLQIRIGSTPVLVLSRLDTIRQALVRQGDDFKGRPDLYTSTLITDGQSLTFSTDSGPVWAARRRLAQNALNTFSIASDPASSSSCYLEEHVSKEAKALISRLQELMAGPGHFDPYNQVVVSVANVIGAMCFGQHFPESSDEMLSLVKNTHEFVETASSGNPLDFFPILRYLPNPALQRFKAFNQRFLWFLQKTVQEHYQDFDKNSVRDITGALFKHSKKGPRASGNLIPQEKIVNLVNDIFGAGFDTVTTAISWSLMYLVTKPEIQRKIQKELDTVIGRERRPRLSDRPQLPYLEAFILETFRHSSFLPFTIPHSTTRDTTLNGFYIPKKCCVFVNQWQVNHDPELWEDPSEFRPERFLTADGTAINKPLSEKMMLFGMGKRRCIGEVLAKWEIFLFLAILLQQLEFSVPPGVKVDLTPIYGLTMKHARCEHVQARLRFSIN
Chain of Dual specificity protein kinase CLK4 (Homo sapiens) (Q9HAZ1 whole entry, looked up): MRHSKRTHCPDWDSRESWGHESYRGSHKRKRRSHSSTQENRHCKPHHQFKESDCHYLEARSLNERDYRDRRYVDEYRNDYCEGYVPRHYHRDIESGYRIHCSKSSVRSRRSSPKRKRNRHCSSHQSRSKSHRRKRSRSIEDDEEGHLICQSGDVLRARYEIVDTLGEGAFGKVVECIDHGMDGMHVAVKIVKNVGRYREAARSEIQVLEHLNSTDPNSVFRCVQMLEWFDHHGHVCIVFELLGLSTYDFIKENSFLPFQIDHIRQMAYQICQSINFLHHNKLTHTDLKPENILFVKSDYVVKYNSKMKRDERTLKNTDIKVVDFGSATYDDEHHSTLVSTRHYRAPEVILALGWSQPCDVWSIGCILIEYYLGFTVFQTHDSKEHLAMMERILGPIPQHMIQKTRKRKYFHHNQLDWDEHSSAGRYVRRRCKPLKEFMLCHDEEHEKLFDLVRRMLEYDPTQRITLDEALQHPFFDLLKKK
Chain of Cytochrome P450 2C19 (Homo sapiens) (P33261 whole entry, looked up): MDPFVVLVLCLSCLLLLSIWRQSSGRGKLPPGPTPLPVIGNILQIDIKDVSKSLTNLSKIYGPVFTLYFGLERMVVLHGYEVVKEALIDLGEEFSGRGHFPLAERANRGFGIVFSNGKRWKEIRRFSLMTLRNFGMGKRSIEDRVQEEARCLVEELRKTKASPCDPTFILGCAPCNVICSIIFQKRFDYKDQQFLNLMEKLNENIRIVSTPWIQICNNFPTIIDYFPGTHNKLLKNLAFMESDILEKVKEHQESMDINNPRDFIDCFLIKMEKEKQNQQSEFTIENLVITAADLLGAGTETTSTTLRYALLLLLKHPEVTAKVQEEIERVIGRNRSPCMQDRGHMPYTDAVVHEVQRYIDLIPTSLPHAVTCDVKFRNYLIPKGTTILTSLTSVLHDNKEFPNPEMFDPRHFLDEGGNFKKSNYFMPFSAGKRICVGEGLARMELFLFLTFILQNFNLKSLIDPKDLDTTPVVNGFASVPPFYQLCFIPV

Turning to `COc1ccccc1-c1ccc2ncnc(Nc3ccccc3)c2c1`, the Potency in [1] was > 11.4 µM (inactive); in [2] it was 2.51 µM (active); in [5], > 46 µM (inactive); in assay [6], > 46 µM (inactive); in assay [9] it was 5.01 µM (active); in assay [11] it was 15.8 µM (active). Further, the Potency in assay [12] is 15.8 µM (active). The activity change, negative = inhibition was 10.9% (inactive) in assay [3] and -15.1% (inactive) in [10]. For the same molecule, in assay [4], the activity, negative = inhibition is 9.56% (inactive). For the same molecule, the Potency result in assay [7], in [8] and in assay [13] was “inactive” each time. In addition, the max response in [10] (setting [19]) is -15.8%; in assay [10] (setting [20]) it was -29%.

Take `COCCn1c(=O)c(C)nc2cnc(Nc3cccc(OC)c3)nc21`: the Potency in assay [1] was > 11.4 µM (inactive); in assay [2], 1 µM (active); in assay [5] it was > 9.22 µM (inactive); in [6] it was > 46 µM (inactive); in assay [11], 15.8 µM (active). In addition, the activity change, negative = inhibition was 7.44% (inactive) in [14], 5.07% (inactive) in assay [3] and -6.39% (inactive) in [10]. The activity, negative = inhibition in assay [4] is -7.83% (inactive). In addition, the Potency entry in assay [7], in assay [15], in assay [8] and in [13] was “inactive” in each case. Also, the values for the max response in [10] (setting [19]) and in assay [10] (setting [20]) were -14.8% and -22.1%, respectively.

With `COc1ccccc1CNc1ncnc2ccc(-c3ccccc3OC)cc12`, the Potency is > 11.4 µM (inactive) in [1]; 1 µM (active) in assay [2]; > 46 µM (inactive) in assay [5]; > 46 µM (inactive) in [6]; 6.31 µM (active) in [16]; 3.16 µM (active) in assay [9]. The values for the Potency in assay [11] and in assay [17] were 4.47 µM (active) and 1.58 µM (active), respectively. The figures for the activity change, negative = inhibition in assay [14] and in assay [10] were -19.9% (inactive) and -20% (inactive), respectively. In addition, the Potency result in [7], in [8] and in assay [13] was “inactive” throughout. In addition, the max response is -10.4% in assay [10] (setting [19]) and -24.8% in assay [10] (setting [20]).

Take `CN1CCN(c2ncncc2-c2ccc(N(C)C)cc2)CC1`: the Potency in [1] was > 11.4 µM (inactive); in assay [2], 12.6 µM (active); in assay [5], > 46 µM (inactive); in assay [6], > 46 µM (inactive). For the same molecule, the values for the activity change, negative = inhibition in [14], in [3] and in assay [10] were -1.37% (inactive), 6.42% (inactive) and 2.46% (inactive), respectively. The activity, negative = inhibition in assay [4] is 3.73% (inactive). Besides, the Potency result in assay [7], in assay [15], in assay [8], in [12], in assay [17] and in assay [13] was “inactive” each time. Besides, the figures for the max response in assay [10] (setting [19]) and in assay [10] (setting [20]) were 19.8% and 21.2%, respectively.

On to `COc1cccc(-c2ccc3ncnc(NCCN4CCOCC4)c3c2)c1`, for which the activity change, negative = inhibition was -12.4% (inactive) in [14] and -1.99% (inactive) in assay [10]. For the same molecule, in assay [4], the activity, negative = inhibition is -15.6% (inactive). Moreover, the Potency was > 46 µM (inactive) in assay [5]; > 46 µM (inactive) in assay [6]; 1.78 µM (active) in assay [11]; 1 µM (active) in assay [12]; 0.631 µM (active) in [17]. Also, the Potency result in assay [7] and in assay [13] was “inactive” in each case. In addition, the activation in [18] was -14.8% (inactive). Also, the max response in [10] (setting [19]) was -14.3%; in assay [10] (setting [20]), -15.9%.
